In the library only some 7.4% were active in any assay of this set; here they are far more common.
hNpr1 antagonist – blocks ANP-stimulated signaling of human Npr1 receptor. P16066. HEK293 hNpr1 GloSensor cGMP, ANP-stimulated luminescence. Potency, µM (top dose mostly 46.3 µM), for inactives: at the highest dose activity change, negative = inhibition, actives largely listed as inhibitors. 1.6% of 76,000 active. AID 1347048; calls by dose curve; further: nearly all actives have a fitted effect of over 60% in size
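Compound pre-incubated 30 min at room temperature on GloSensor-loaded HEK293 cells stably carrying hNpr1 and the pGS-40F cGMP biosensor. Stimulation uses hNppA at 0.1 nM final; luminescence is taken at baseline and 20 min post-agonist.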
HEK cytotox – kills HEK 293 cells. AID 1345083. Potency, µM (highest dose often 115 µM), without a hit: top-dose activity change, negative = cytotoxicity, most hits filed as inhibitors. 6.6% of 94,000 active. HEK 293 viability, ATP luminescence (CellTiter-Glo), 48-72 h; further: nearly all actives have a fitted effect of over 60% in size
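ATP-coupled CellTiter-Glo luminescence served as viability read-out, recorded 10 min after reagent addition at room temperature. HEK 293 cells, 250 cells/well, had been incubated with pintool-transferred compound for 48 or 72 hr at 37 degree Celsius.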
SNCA viab count – counter-screen for SNCA expression inhibitors: cell viability | HEK-293-SNCA-luc viability, GF-AFC fluorescence, 24 h | Potency, µM (top dose mostly 57.1 µM), inactives show at the top dose activity change, negative = cytotoxicity, actives largely listed as cytotoxic | 0.12% of 150,000 active | AID 1671193;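 further: 0% = DMSO-treated cells and -100% = medium-only wells without cells; nearly all actives have a fitted effect of over 30% in size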
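Cytotoxicity counterscreen: after 24 h compound treatment of genome-edited SNCA-luciferase HEK-293 cells, live-cell protease substrate GF-AFC read by fluorescence after 30 min; activity scaled between DMSO (0%) and medium-only (-100%), curves Hill-fitted.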
3T3 cytotox – kills NIH 3T3 cells. NIH 3T3 viability, CellTiter-Glo ATP luminescence, 48-72 h. Potency, µM (titrated, usually from 96.7 µM), for inactives: at the top dose activity change, negative = cytotoxicity, usual class: inhibitors. 4.3% of 94,000 active. AID 1345082; further: nearly all actives have a fitted effect of over 55% in size
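First NIH 3T3 cells are plated at 400 cells/well; next compound is pinned in; then plates incubate 48 or 72 hr at 37 °C; finally CellTiter-Glo is added and luminescence read after 10 min.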
FLuc inh – Photinus pyralis luciferase inhibition; AID 1347043; P08659; purified P. pyralis luciferase, luminescence, biochemical; 2.5% of 76,000 active; Potency, µM (top dose mostly 115 µM), usual class: inhibitors; further: nearly all actives have a fitted effect of over 65% in size
Target sequence (P08659 whole entry, looked up): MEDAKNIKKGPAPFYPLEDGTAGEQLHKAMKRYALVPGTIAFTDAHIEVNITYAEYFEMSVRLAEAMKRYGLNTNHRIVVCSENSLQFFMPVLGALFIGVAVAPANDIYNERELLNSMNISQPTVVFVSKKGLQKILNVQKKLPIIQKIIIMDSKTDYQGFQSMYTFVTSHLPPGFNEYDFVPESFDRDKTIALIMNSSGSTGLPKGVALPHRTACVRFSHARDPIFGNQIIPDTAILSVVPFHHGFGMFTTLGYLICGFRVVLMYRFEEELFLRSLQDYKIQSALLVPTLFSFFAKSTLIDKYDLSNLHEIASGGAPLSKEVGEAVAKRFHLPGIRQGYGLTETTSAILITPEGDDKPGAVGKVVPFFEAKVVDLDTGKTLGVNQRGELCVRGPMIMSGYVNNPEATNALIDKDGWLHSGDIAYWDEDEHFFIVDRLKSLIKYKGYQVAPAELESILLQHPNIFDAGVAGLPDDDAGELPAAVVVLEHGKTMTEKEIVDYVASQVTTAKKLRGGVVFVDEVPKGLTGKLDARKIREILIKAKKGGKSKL
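Luminescence read by CCD imaging after purified firefly luciferase (10nM final) was added to substrate buffer holding 10uM D-luciferin and 10uM ATP, pH 7.5, pre-dosed with compound.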
SNCA expr inhib – reduces expression of the alpha-synuclein gene; HEK-293 SNCA-luciferase knock-in, luminescence, 24 h; Potency, µM (top dose mostly 57.2 µM), inactives show at the highest dose activity change, negative = inhibition, usual class: inhibitors; 0.17% of 140,000 active; AID 1671194;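 further: plate controls were DMSO cells for no effect and cell-free wells for full effect; nearly all actives have a fitted effect of over 45% in size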
An asterisk follows results filed as active; i = inactive; ? = inconclusive; . = no result given; ! = a repeat was not active; [ ] = remark or other dose. Unless noted, the call rests on the fitted dose curve; in most records, active means well fitted curve in the direction sought with a large enough effect; inconclusive means small, poorly fitted or top-dose-only effect, or another doubt; inactive means no such curve, though single readings can be large; an effect the other way counts as inactive or inconclusive. Unless noted, on the % scale 0 is the no-effect control and ±100 the full control effect; potency means the concentration at half of the fitted maximal effect.

SMILES	hNpr1 antagonist	HEK cytotox	SNCA viab count	3T3 cytotox	FLuc inh	SNCA expr inhib
Cc1ccc(OCc2nc(C3CN(C(=O)C4(c5ccccc5)CC4)C3)no2)cc1	1.3%	?	-0.7%	?	i	4.8%
Cn1nc(CN2CCOCC2)c2c1CCN(S(=O)(=O)c1cccc(F)c1)C2	.	-20.0%	16.0%	-13.4%	.	8.5%
CCC1Oc2ccc(NC(=O)Cc3cccs3)cc2CN(C2CCCc3ccccc32)C1=O (stereo not given)	-14.9%	?	-1.8%	?	i	-7.8%
CC(=O)OC12COC1CC(O)C1(C)C(=O)C(O)C3=C(C)C(OC(=O)C(O)C(NC(=O)OC(C)(C)C)c4ccccc4)CC(O)(C(OC(=O)c4ccccc4)C21)C3(C)C (stereo not given)	.	.	-31.4%	.	.	.
CC#CCn1cc2c3c(cccc31)[C@H](CC(C)C)N[C@H](C(=O)NCc1ccccc1)C2	-21.2%[70.6 µM]	63.1µM*	-17.8%[87.6 µM]	?	i	-32.1%[87.6 µM]
O=C(Nc1cccc(-c2ccc(F)cc2)c1)C1CCCN1C(=O)C1CCOCC1 (stereo not given)	1.9%	-9.0%	-5.6%	-12.1%	i	-3.6%
O=C(c1ccc(C(F)(F)F)cc1)N1CCC2(Cc3ccccc3NC2=O)C1 (stereo not given)	?	?	-1.8%	?	i	11.9%
O=C(NCCc1ccc(F)cc1)C1CCCN(Cc2cccc(-c3ccc(F)cc3F)c2)C1 (stereo not given)	.	39.8µM*	-8.8%	?	.	-22.4%
CC#CCn1cc2c3c(cccc31)[C@H](CC(C)C)N[C@H](C(=O)NCc1cccs1)C2	-14.6%[70.6 µM]	70.8µM*	?	?	i	-23.5%[87.6 µM]
Cc1ccccc1CN1Cc2nc(OCc3cccnc3)ccc2OCC1=O	?	?	-12.7%[87.6 µM]	?	i	?
COc1ccc(-c2ccc3ncc(Nc4ccc(C(N)=O)cc4)n3n2)cc1OC	2.5%[70.6 µM]	?	-16.5%[87.6 µM]	17.8µM*	i	7.2%[87.6 µM]
O=c1[nH]c(C2CCCN(Cc3cccs3)C2)nc2ccc(F)cc12 (stereo not given)	-2.6%	?	4.4%	?	i	-21.1%
Cc1ccc(C2(C(=O)N[C@@H]3COCC[C@@H]3OCc3ccccc3)CC2)cc1	-9.9%	44.7µM*	-23.4%	?	i	-4.8%
CNC(=O)C1CCCN(c2nccc(Nc3ccccc3OC)n2)C1 (stereo not given)	.	?	-11.8%[12.5 µM]	-25.2%[138 µM]	.	20.7%[87.6 µM]
Cc1ccc(NC(=O)Cn2ccn3nc(-c4ccccc4)c(CO)c3c2=O)c(C)c1	-11.2%	44.7µM*	4.4%	?	i	-17.7%
Cc1cc(CNC(=O)Cc2nonc2C)c2[nH]c(-c3ccccc3)c(C)c2c1	-14.8%	?	-9.5%	-27.9%	10µM*	18.7%
O=C(CN1C(=O)NC(c2ccc(Cl)cc2)C2=C1COC2=O)Nc1cc(F)cc(F)c1 (stereo not given)	-28.6%	25.1µM*	-8.8%	25.1µM*	i	-8.2%
CC1(C(=O)NCc2cccnc2)CCCc2cnc(NCc3ccccc3)nc21 (stereo not given)	5.9%[70.6 µM]	?	2.2%[87.6 µM]	50.1µM*	i	-14.0%[87.6 µM]
CNC(=O)CCn1ncc2cc(OCc3ccccc3-c3ccccc3F)ccc21	-19.8%[70.6 µM]	100µM*	-10.8%[87.6 µM]	79.4µM*	?	-17.2%[87.6 µM]
COc1ccc(OCC2CN(Cc3ccccc3)C(=O)c3ccc(C)nc3O2)cc1 (stereo not given)	.	?	-19.1%[23.9 µM]	?	.	-0.5%[25.6 µM]
O=c1[nH]c(C2CCCN(Cc3ccc(-c4ccccc4)cc3)C2)nc2ccc(F)cc12 (stereo not given)	?	31.6µM*!	?	?	i	?
CCc1noc(-c2nc(-c3ccc(OC)cc3OC)no2)n1	-2.6%	-28.5%	2.4%	3.4%	i	91.9%
COc1ccc(NC(=O)N[C@H]2CO[C@H]3[C@@H]2OC[C@@H]3n2cc(-c3ccccc3)nn2)cc1	-10.2%[70.6 µM]	-9.1%[172 µM]	-1.5%[87.6 µM]	?	i	-9.8%[87.6 µM]
COc1cccc(S(=O)(=O)NCC2Cn3cccc3C(=O)N2C)c1 (stereo not given)	0.6%	-8.2%	5.8%	-15.9%	i	22.3%
c1ccc(Cn2cc(CN3CCN(c4ccncc4)CC3)c(-c3cc4ccccc4o3)n2)cc1	0.9%	39.8µM*	-18.7%	28.2µM*	i	-13.0%
SMILES	hNpr1 antagonist	HEK cytotox	SNCA viab count	3T3 cytotox	FLuc inh	SNCA expr inhib
CN(C(=O)Cc1cccc(Cl)c1)C1CCCc2ccccc21 (stereo not given)	6.1%[70.6 µM]	100µM*	-14.0%[87.6 µM]	?	i	5.5%[87.6 µM]
CN1CCN(CCCNc2nccc(-c3ccccn3)n2)CC1	8.3%	i	-2.6%	-2.5%	i	11.0%
Cc1ccccc1CC(=O)Nc1ccc2ncnc(N3CCCCC3)c2c1	-6.9%	39.8µM*	-29.9%	?	i	?
CC1CCC2(CC1)OCC(C(=O)NCc1ccccc1F)N2C(=O)c1ccccc1F (stereo not given)	5.4%	79.4µM*	-1.6%	-23.6%	i	-19.9%
O=C1COc2ccc(OCc3cccnc3)nc2CN1Cc1ccccc1F	?	89.1µM*	-5.7%[87.6 µM]	?	i	7.3%[87.6 µM]
O=C(NCCC1CCN(C(=O)Nc2ccccc2)CC1)c1ccc(F)cc1	-14.5%	2.5%	6.3%	-5.2%	?	69.8%
COc1ccc(NC(=O)CN2C(=O)NC3(CCCCC3)C2=O)cc1Cl	-21.7%	-16.6%	-5.6%	?	i	3.8%
Cc1cccc2c(C3CCN(S(=O)(=O)c4cc(F)c(F)cc4Cl)CC3)c[nH]c12	-1.1%	?	-1.0%	31.6µM*	i	-12.6%
CC1CCN(c2ccc(CNC(=O)C(C)C3CCOCC3)cc2)CC1 (stereo not given)	0.0%	?	0.7%[12.5 µM]	-16.0%	i	28.6%
CC1CCC2(CC1)OCC(C(=O)NC1CC1)N2C(=O)c1ccccc1F (stereo not given)	2.6%	i	1.7%	-3.9%	i	-25.5%
CCNC(=O)N(C1CC1)C1CCOC2(CCN(C(=O)NCc3ccc(OC)cc3)CC2)C1 (stereo not given)	-6.3%	i	16.0%	-8.5%	i	12.6%
COc1ccc(CN[C@@H]2C=C[C@@H](c3c(C)nn(-c4ccccc4)c3C)C2)cc1	-19.3%[70.6 µM]	28.2µM*	?	50.1µM*	?	33.8%[87.6 µM]

Screening results as filed in PubChem.
